Laboratory results reported in PubChem BioAssay (EPA / NIEHS).
Inconclusive results are not listed. Calls of active or inactive are those of the source. How the source made its calls, unless noted: active means hit-call score of the fitted dose curve at least 0.9, where 1 is the maximum; inconclusive means response in the unintended direction; inactive means score below 0.9.

read-out: UDP glucuronosyltransferase (UGT1A1), UGT1A1 (gene 54658); test: LTEA_HepaRG_UGT1A1: Life Technologies and Expression Analysis (LTEA) Assay for UDP glucuronosyltransferase (UGT1A1) using HepaRG (AID 2283538; active means hit-call score of the fitted dose curve at least 0.9, where 1 is the maximum; inactive means score below 0.9); conditions: mRNA level, 48 h; actives raise or lower the signal
Outline: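 Cells are plated, cultured 48 h, switched to serum-free induction medium, then dosed 48 h at eight concentrations (max 100 uM, 0.5% DMSO). RNA is isolated and UGT1A1 expression measured by qRT-PCR; changes versus DMSO are fitted in both directions.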

Compound | AC50 | outcome
Cc1ccc([N+](=O)[O-])cc1N | 50 µM (active) | –
C1CNCCN1 | – | inactive
Nc1ccc(C(=O)O)cc1 | – | inactive

read-out: UDP glucuronosyltransferase (UGT1A6), UGT1A6 (gene 54578); test: LTEA_HepaRG_UGT1A6: Life Technologies and Expression Analysis (LTEA) Assay for UDP glucuronosyltransferase (UGT1A6) using HepaRG (AID 2283539; active means hit-call score of the fitted dose curve at least 0.9, where 1 is the maximum; inactive means score below 0.9); conditions: mRNA level, 48 h; actives raise or lower the signal
Outline: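 qRT-PCR readout of UGT1A6 mRNA (normalized to ACTB/GAPDH/POLR2A) in differentiated HepaRG cells after 48 h chemical exposure; 8 concentrations, top 100 uM, half-log steps, 0.5% DMSO. Bidirectional curve fit relative to DMSO baseline.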

Compound | outcome
Cc1ccc([N+](=O)[O-])cc1N | inactive
C1CNCCN1 | inactive
Nc1ccc(C(=O)O)cc1 | inactive

read-out: X-box binding protein 1 (XBP1), XBP1 (gene 7494); test: LTEA_HepaRG_XBP1: Life Technologies and Expression Analysis (LTEA) Assay for X-box binding protein 1 (XBP1) using HepaRG (AID 2283540; active means hit-call score of the fitted dose curve at least 0.9, where 1 is the maximum; inactive means score below 0.9); conditions: mRNA level, 48 h; actives raise or lower the signal
Outline: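 HepaRG, 48 h exposure, 8-pt half-log CRC top 100 uM, 0.5% DMSO vehicle, duplicates. Readout: TaqMan qRT-PCR of XBP1 mRNA, housekeeping-normalised (ACTB/GAPDH/POLR2A); bidirectional fit vs DMSO baseline.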

Compound | outcome
Cc1ccc([N+](=O)[O-])cc1N | inactive
C1CNCCN1 | inactive
Nc1ccc(C(=O)O)cc1 | inactive

read-out: not listed separately; test: LTEA_HepaRG_LDH_cytotoxicity: Cytotoxicity Assessment in the Life Technologies and Expression Analysis (LTEA) Assay (AID 2283563); conditions: not given
Outline: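 HepaRG (human liver line), 48 h exposure, 8-pt half-log series from 100 uM, 0.5% DMSO vehicle, duplicates. Read-out: LDH in spent medium. Positive-direction fit vs DMSO baseline.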

Compound | outcome
Cc1ccc([N+](=O)[O-])cc1N | inactive
C1CNCCN1 | inactive
Nc1ccc(C(=O)O)cc1 | inactive

tested on: not listed separately; test: ATG_XTT_Cytotoxicity: Cytotoxicity Assessment in the Attagene TRANS-FACTORIAL HepG2 Assay (AID 2283584); conditions: not given;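 on AC50: cells exposed to compound for 24 h before reading; active means loss of viability signal versus DMSO baseline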
Outline: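 XTT readout of cell number in transfected HepG2 cells, 24 h post-dosing; DMSO serves as negative control and baseline, with activity taken as loss of viability signal.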

Compound | outcome | AC50
CCOC(=O)[C@H](O)[C@@H](O)C(=O)OCC | inactive | –
CC1=CP(=O)(c2ccccc2)CC1 (stereo unspecified) | inactive | –
CC=CC(=O)OCC(C)C | inactive | –
CCC(C)c1ccccc1 (stereo unspecified) | inactive | –
CCCC=C(C=O)CC | inactive | –
Cc1ccc([N+](=O)[O-])cc1N | inactive | –
CCC1(C)C(=O)N(Cl)C(=O)N1Cl (stereo unspecified) | inactive | –
CCCCC(C=O)CC (stereo unspecified) | inactive | –
Cc1cc(=O)[nH]c(=O)[nH]1 | inactive | –
[Cl][Eu]([Cl])[Cl] | inactive | –
COc1nccnc1CC(C)C | inactive | –
CC(C)CCOCc1ccccc1 | inactive | –
CCCCCCCC(=O)OCC | inactive | –
Nc1cccc(N)n1 | inactive | –
CCCCCCCCC(CO)CCCCCC (stereo unspecified) | inactive | –
N#Cc1ccc(C(c2ccc(C#N)cc2)n2cncn2)cc1 | inactive | –
Cc1ccc(C)c(OCCCC(C)(C)C(=O)O)c1 | inactive | –
CCOC(=O)C1=NN(c2ccc(Cl)cc2Cl)C(C)(C(=O)OCC)C1 (stereo unspecified) | inactive | –
CCC(=O)C1CC(C(C)C)CC=C1C (stereo unspecified) | inactive | –
CCc1cccc(C)c1N(C(=O)CS(=O)(=O)O)C(C)COC (stereo unspecified) | inactive | –
c1ccc(-c2nc3ccccc3[nH]2)cc1 | inactive | –
CCCCCCCCCC[N+](C)(CCCCCCCCCC)CCC[Si](OC)(OC)OC | – | 43.9 µM (active)
CC(C=O)c1ccccc1 (stereo unspecified) | inactive | –
Nc1nc(N)nc(-c2ccccc2)n1 | inactive | –
